Each structure is given as a SMILES string. “And” between values parts separate entries of the source, which are not always exact repeats. Equal entries are not always repeated. The panel holds about 83,000 compounds, 20% with a hit somewhere; the sample as a whole holds those more often.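 The endpoint reported here, percent growth, reads 100 for growth as untreated, 0 for no net growth and -100 for all cells dead.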 The source made the active and inactive calls. The calls were made as follows: active = growth percent below 10; inactive = the rest.

The results in this text go back to PubChem BioAssay (NCI).

What all share (assay): NCI-60 one-dose screen, 48 h (100 = growth as untreated, 0 = no growth, -100 = all killed)
Test [1] has as its system SR leukemia. The note with it: 10 µM unless noted.
In test [2] the test system is RPMI-8226 leukemia. The note with it: 10 µM.
In test [3] the test system is OVCAR-8 ovarian. The note with it: 10 µM.
For test [4], the system named is OVCAR-5 ovarian. The note with it: 10 µM.
In test [5] the test system is OVCAR-4 ovarian. Conditions: 10 µM.
For test [6], the system named is SK-OV-3 ovarian. The note with it: 10 µM.
Test [7] relates to IGROV1 ovarian. The note with it: 10 µM.
Test [8] concerns OVCAR-3 ovarian. Conditions: 10 µM.
Test [9] deals with HS 578T breast. The note with it: 10 µM.
For test [10], the system named is NCI/ADR-RES ovarian. Conditions: 10 µM.

As to `Clc1ccc(/C=C/c2ccccn2)c(Cl)c1`, the growth is 80.8% (inactive) in [1]; 102% (inactive) in test [2]; 101% (inactive) in [3]; 106% (inactive) in [4]; 71.2% (inactive) in [5]; 103% (inactive) in test [6]. The growth is 69.6% (inactive) in test [7], 90.4% (inactive) in test [8], 86.3% (inactive) in test [9] and 109% (inactive) in test [10].
`Nc1ccc2cc3ccc(N)cc3nc2c1`: the growth in [1] was 106% (inactive) and 7.41% (active); in test [2], 77.5% (inactive) and 3.77% (active); in test [3], 88% (inactive) and -2.44% (active); in test [4] it was 84.9% (inactive) and 26.6% (inactive); in [5] it was 104% (inactive) and -5.13% (active); in test [6], 78.5% (inactive) and 12.8% (inactive). For the same molecule, the growth is 111% (inactive) and 19.1% (inactive) in [7]; 122% (inactive) and 11.3% (inactive) in test [8]; 123% (inactive) and 23.6% (inactive) in test [9]; 89.1% (inactive) and 12.6% (inactive) in test [10].
Regarding `O=C1NC(=O)c2cc([N+](=O)[O-])ccc21`, the growth in test [1] was 95.3% (inactive); in test [2], 71.2% (inactive); in [3] it was 94.4% (inactive); in [4], 101% (inactive); in test [5] it was 117% (inactive); in test [6] it was 105% (inactive). Further, the growth in test [7] was 103% (inactive); in [8] it was 110% (inactive); in test [9], 127% (inactive); in [10] it was 113% (inactive).
Turning to `CCCCCCCCCCSC(=N)N`, the growth in test [1] is -25% (active); in test [2], -11% (active); in test [3], 61.5% (inactive); in test [4], 77.4% (inactive); in [5], 76.7% (inactive); in test [6], 77.5% (inactive). In addition, the growth is 46.1% (inactive) in test [7], 67% (inactive) in [8], 81.1% (inactive) in [9] and 69.3% (inactive) in test [10].
Take `Cc1cc(NS(=O)(=O)c2ccc(N=Nc3cc(N=Nc4ccc(S(=O)(=O)Nc5cc(C)nc(C)n5)cc4)c4c(NC(=O)C(Cl)Cl)cccc4c3OC(=O)C(Cl)Cl)cc2)nc(C)n1` (tested in a mixture with another compound): the growth in test [1] is 103% (inactive) and 69% (inactive); in [2] it was 114% (inactive) and 101% (inactive); in test [3] it was 94.8% (inactive) and 91.7% (inactive); in test [4], 122% (inactive); in [5], 101% (inactive) and 94.3% (inactive); in test [6] it was 103% (inactive) and 105% (inactive). Moreover, the growth was 104% (inactive) in test [7]; 114% (inactive) and 93.3% (inactive) in test [8]; 111% (inactive) and 128% (inactive) in [9]; 107% (inactive) and 104% (inactive) in [10].
`CS(=O)(=O)OC1CC(n2ccc(=O)[nH]c2=O)OC1COC(c1ccccc1)(c1ccccc1)c1ccccc1` (stereo not drawn): the growth in [1] was 78% (inactive); in test [2], 101% (inactive); in [3] it was 104% (inactive); in test [4] it was 98% (inactive); in test [5], 106% (inactive); in [6] it was 106% (inactive). Besides, the growth was 92% (inactive) in test [7], 100% (inactive) in test [8], 112% (inactive) in [9] and 113% (inactive) in test [10].
For the molecule `Oc1ccc(N=Nc2ccccn2)c(O)c1`, the growth in test [1] is 10.6% (inactive); in test [2], 21.2% (inactive); in [3] it was 18.5% (inactive); in [4] it was 53.8% (inactive); in test [5] it was 29.8% (inactive); in [6], 25.5% (inactive). For the same molecule, the growth was 19.9% (inactive) in [7], 32.7% (inactive) in test [8], 65.1% (inactive) in [9] and 14.7% (inactive) in [10].
`NC1=C(Cl)C(=O)c2ccccc2C1=O`: the growth in [1] was 46.4% (inactive); in [2], 55.7% (inactive); in test [3], 74.4% (inactive); in [4], 111% (inactive); in test [5], 72.3% (inactive); in test [6], 108% (inactive). Moreover, the growth is 67.7% (inactive) in test [7], 12.3% (inactive) in [8], 14.5% (inactive) in test [9] and 80.4% (inactive) in [10].
On to `Cc1nc(N=C(N)N)nc2ccc3ccccc3c12`, for which the growth was 34.9% (inactive) in [2]; -6.19% (active) in [3]; 26.8% (inactive) in [4]; -3.65% (active) in [5]; -5.35% (active) in test [6]; 7.89% (active) in test [7]. Besides, the results for the growth in [8], in [9] and in test [10] were -32.7% (active), 3.6% (active) and 67.6% (inactive), respectively.
`CCN(CC)c1ccc(NC(C(=O)c2ccccc2)c2ccccc2)cc1` (stereo not drawn): the growth was 14.3% (inactive) in [1]; 8.53% (active) in test [2]; 9.32% (active) in test [3]; 60.9% (inactive) in test [4]; 65.2% (inactive) in [5]; 109% (inactive) in test [6]. The growth in test [7] was 59.4% (inactive); in test [8], -4.87% (active); in test [9], 46.1% (inactive); in test [10], 25.4% (inactive).
`CCCCCC(C)c1ccc(O)c(C)c1` (stereo not drawn): the growth in test [1] is 94.3% (inactive); in [3], 102% (inactive); in test [4] it was 102% (inactive); in test [5] it was 95.5% (inactive); in [6], 106% (inactive); in test [7], 117% (inactive). The growth in test [8] is 105% (inactive); in [9], 105% (inactive); in test [10] it was 102% (inactive).
